# In PubChem BioAssay (NCI):
# About 83,000 compounds went through this panel and 20% of them were active in at least one assay; those are over-represented in the sample as a whole.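 Step 1: grow cells in 96-well plates. Step 2: add test compound at a single concentration. Step 3: incubate 48 h. Step 4: record percent growth.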 Unmarked numbers belong to inactive results. The source made the active and inactive calls. The calls were made as follows: active = growth percent below 10; inactive = the rest.
# Columns and labels:
# Assay in all cases: NCI-60 one-dose screen, 48 h (100 = growth as untreated, 0 = no growth, -100 = all killed)
# Conditions in all cases: 10 µM unless noted
# [1] = tested on: DU-145 prostate
# [2] = tested on: K-562 leukemia
# [3] = tested on: MALME-3M melanoma
# [4] = tested on: MDA-MB-231 breast
# [5] = tested on: SF-268 CNS
# [6] = tested on: SF-295 CNS
# [7] = tested on: SF-539 CNS
# [8] = tested on: UACC-257 melanoma
# [9] = tested on: M14 melanoma
# [10] = tested on: HCT-15 colon
# [11] = tested on: HT29 colon
# [12] = tested on: SNB-75 CNS
# [13] = tested on: SNB-19 CNS
# [14] = tested on: U251 CNS
# [15] = tested on: PC-3 prostate
# [16] = tested on: SK-MEL-5 melanoma
# [17] = tested on: UACC-62 melanoma
# [18] = tested on: LOX IMVI melanoma
# [19] = tested on: SK-MEL-28 melanoma
Structure (SMILES),growth [1],growth [2],growth [3],growth [4],growth [5],growth [6],growth [7],growth [8],growth [9],growth [10],growth [11],growth [12],growth [13],growth [14],growth [15],growth [16],growth [17],growth [18],growth [19]
COc1ccc(/C=N/NC(=O)c2cccc3cc[nH]c23)cc1O,28.3%,27.8%,43%,55.2%,53%,-20.3% (active),-18.8% (active),47.3%,0.307% (active),33.2%,19.7%,18.6%,39.7%,26.6%,31.5%,2.92% (active),33%,53.1%,63.4%
Cc1c(C2=CCCCC2)c2ccccn2c1C(=O)c1cccc(S(=O)(=O)N2CCOCC2)c1,98.3%,57.4%,73.5%,92%,75%,34.6%,97.2%,86.8%,61.9%,83.9%,59.5%,57.8%,101%,91.4%,71.1%,104%,77.7%,89.1%,101%
O=C(/C=C\c1ccc(OCCCCCC[P+](c2ccccc2)(c2ccccc2)c2ccccc2)cc1)c1ccc2c(c1)OCCO2,6.93% (active),2.43% (active),-15.3% (active),2.28% (active),-4.06% (active),-17.4% (active),3.93% (active),-5.23% (active),-3.09% (active),22%,-17.5% (active),-40.4% (active),16.2%,-58.5% (active),6.58% (active),-98.3% (active),-18.1% (active),-68.2% (active),-0.666% (active)
O=C1Nc2ccccc2/C1=C\c1cccc(/C=C2/C(=O)Nc3ccccc32)n1,-90.2% (active),-24.1% (active),-40.3% (active),-52.3% (active),-67.1% (active),-81% (active),-73.4% (active),-65.8% (active),-69.2% (active),-81.3% (active),2.35% (active),-71.5% (active),-82.7% (active),-98.1% (active),-28% (active),-99.1% (active),-67.3% (active),-88.2% (active),-88.8% (active)
COc1ccc(C(=O)c2cc3c(N)c(C(=O)Nc4cccc(Cl)c4)sc3nc2C)cc1,18%,6.91% (active),51.2%,28.4%,44.7%,31.3%,-15.5% (active),71.4%,17.9%,21%,-3.3% (active),-10.1% (active),41.8%,23%,27.9%,9.91% (active),39.3%,48.2%,65.7%
CC(=O)Nc1ccc(C(=O)Nc2cc(-c3ccccc3)ccc2N)cc1,73.2%,39.2%,80.6%,92.5%,68.2%,58.7%,81%,72.6%,77.3%,85.7%,50.7%,60.4%,91.7%,78.1%,64.7%,68.3%,39.5%,71.3%,56.6%
CCN(CC)CCCCCCNc1cc(OC)cc2cccnc12,40.8%,-47.8% (active),-77.4% (active),32.6%,79.3%,86.5%,68.5%,115%,-28.7% (active),-4.8% (active),-44.8% (active),75.5%,95.6%,5.33% (active),82.8%,68.5%,102%,-60.4% (active),-11.8% (active)
COc1ccc(C(=O)/C=C/c2cn(Cc3ccc(Cl)cc3)c3ccccc23)cc1,87.4%,15.5%,59.9%,64.5%,72.4%,60.2%,55.8%,81.8%,-60.1% (active),39.7%,22.8%,76.9%,82.4%,59.6%,61.3%,89.1%,31.3%,49.2%,80.6%
O=C1NC(=S)NC(=O)C1=Cc1cccc(C=C2C(=O)NC(=S)NC2=O)c1,110%,102%,109%,108%,103%,108%,99.9%,102%,-58.6% (active),105%,104%,98.9%,98.9%,114%,104%,100%,101%,102%,110%
CN1CCN(Cc2ccc(NC(=O)c3cncc(C#Cc4cnccc4C(F)(F)F)c3)cc2C(F)(F)F)CC1,105%,8.53% (active),15.3%,55.6%,92.1%,88.6%,28.8%,80.4%,35.2%,70.2%,23.5%,89%,103%,78.4%,80.4%,75.1%,89.9%,20.9%,56.6%
Cn1c(COC(=O)NCCN2CCOCC2)nc2c(N3CCOCC3)nc(-c3ccccc3)nc21,-81.6% (active),0.451% (active),-91.9% (active),-88.9% (active),-36.8% (active),57%,-98.7% (active),-46.6% (active),-75.9% (active),-39.4% (active),-58.1% (active),-3.92% (active),48.7%,-52.5% (active),-71.2% (active),-93.6% (active),-93.6% (active),-87.2% (active),-97.6% (active)
CCNC(=O)c1[nH]cc(-c2ccc(OC)cc2)c1-c1cc(OC)c(OC)c(OC)c1,69.3%,12.1%,35.4%,74.5%,58.8%,30.3%,29.1%,81.3%,51.4%,35.7%,14.7%,-6.81% (active),55.2%,55.5%,28.8%,16%,27%,44.5%,56.7%
CCOC(=O)c1cnc2c(cnn2CC)c1NN=C(C)C,100%,62.9%,99.7%,91.6%,92.4%,96.1%,94.8%,113%,106%,86%,84.7%,69%,87.6%,90.4%,98.4%,90.4%,79.3%,90.7%,113%
COc1nccnn1,96.2%,80.7%,120%,110%,114%,136%,104%,109%,108%,98.1%,97.8%,96.5%,91.2%,100%,87.1%,104%,98.9%,94.9%,102%
COc1cc(-c2cc(=O)oc3cc(O)ccc23)cc(OC)c1OC,96.3%,66.2%,90.1%,89.3%,88.7%,93.4%,93.4%,99.3%,98.3%,91.3%,95.1%,74.5%,95.3%,96.7%,71.9%,91.4%,88.1%,97.1%,99.3%
